Measured values published in PubChem BioAssay (NCI).
Compounds without any hit were thinned out: in the full panel of roughly 83,000, 20% have a hit.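 Note: values are percent growth. 100 is the growth of untreated cells, values between 100 and 0 indicate rising inhibition; between -100 and 0 indicates cell death.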 Activity calls are given as the source filed them. Rule for the calls: active = growth percent below 10; inactive = the rest.

What was measured:
Test in all cases: NCI-60 one-dose screen, 48 h (100 = growth as untreated, 0 = no growth, -100 = all killed)
Conditions in all cases: 10 µM unless noted
[1] = system: NCI-H23 lung
[2] = system: NCI-H226 lung
[3] = system: NCI-H322M lung
[4] = system: HOP-62 NSCLC
[5] = system: NCI-H460 lung
[6] = system: HOP-92 NSCLC
[7] = system: A549/ATCC NSCLC
[8] = system: 786-0 renal
[9] = system: COLO 205 colon
[10] = system: DU-145 prostate
[11] = system: K-562 leukemia
[12] = system: MALME-3M melanoma
[13] = system: MDA-MB-231 breast
[14] = system: RXF 393 renal
[15] = system: SF-268 CNS
[16] = system: SF-295 CNS
[17] = system: SF-539 CNS
[18] = system: UACC-257 melanoma
[19] = system: M14 melanoma

Measured: growth

COc1ccc2sc3c(NCCCNCCO)nc4ccccc4c3c(=O)c2c1
active: [5] -71.1% | [9] -35.4% | [11] -28.2% | [13] -12.9% | [19] -66.6%
inactive: [1] 63.6% | [2] 98% | [3] 72.8% | [4] 77.3% | [6] 31.2% | [7] 62.6% | [8] 63% | [10] 41% | [12] 85.9% | [14] 52.3% | [15] 50.8% | [16] 85.7% | [17] 45.5% | [18] 92.3%

O=C(CCN1C(=O)/C(=C/c2ccc(O)cc2)SC1=S)Nc1ccc(Cl)cc1
inactive: [1] 91.3% | [2] 97.8% | [3] 82.6% | [4] 84.8% | [5] 102% | [6] 85.9% | [7] 92.1% | [8] 99.7% | [9] 120% | [10] 108% | [11] 89.7% | [12] 89.9% | [13] 86.3% | [14] 108% | [15] 90.9% | [16] 92.9% | [17] 96.1% | [18] 101% | [19] 100%

COc1ccc(C2CC(c3ccc(Nc4ccnc5cc(Cl)ccc45)cc3)=NN2C=O)cc1 (configuration not stated)
inactive: [1] 76.9% | [2] 90.5% | [3] 103% | [4] 90.7% | [5] 80.2% | [6] 48.3% | [7] 64.3% | [8] 70.5% | [9] 89.4% | [10] 73.4% | [11] 17.4% | [12] 62% | [13] 78.8% | [14] 76.7% | [15] 58% | [16] 51.5% | [17] 94.6% | [18] 93.5% | [19] 50.5%
